# Test results reported in PubChem BioAssay (NCATS).
# Records with an inconclusive call do not appear. Entries that show only a call come without a potency. The source holds several records for some structures; these can differ, active in one and inactive in another. The source made the active and inactive calls. Calls come from the whole dose curve; as a rule, active = well fitted curve in the direction sought with a large enough effect; inconclusive = small, poorly fitted or top-dose-only effect, or another doubt; inactive = no such curve, though single readings can be large; an effect the other way counts as inactive or inconclusive.
# Target: M-phase phosphoprotein 8 (Homo sapiens) (UniProt Q99549)
# Sequence (Q99549 whole entry, looked up): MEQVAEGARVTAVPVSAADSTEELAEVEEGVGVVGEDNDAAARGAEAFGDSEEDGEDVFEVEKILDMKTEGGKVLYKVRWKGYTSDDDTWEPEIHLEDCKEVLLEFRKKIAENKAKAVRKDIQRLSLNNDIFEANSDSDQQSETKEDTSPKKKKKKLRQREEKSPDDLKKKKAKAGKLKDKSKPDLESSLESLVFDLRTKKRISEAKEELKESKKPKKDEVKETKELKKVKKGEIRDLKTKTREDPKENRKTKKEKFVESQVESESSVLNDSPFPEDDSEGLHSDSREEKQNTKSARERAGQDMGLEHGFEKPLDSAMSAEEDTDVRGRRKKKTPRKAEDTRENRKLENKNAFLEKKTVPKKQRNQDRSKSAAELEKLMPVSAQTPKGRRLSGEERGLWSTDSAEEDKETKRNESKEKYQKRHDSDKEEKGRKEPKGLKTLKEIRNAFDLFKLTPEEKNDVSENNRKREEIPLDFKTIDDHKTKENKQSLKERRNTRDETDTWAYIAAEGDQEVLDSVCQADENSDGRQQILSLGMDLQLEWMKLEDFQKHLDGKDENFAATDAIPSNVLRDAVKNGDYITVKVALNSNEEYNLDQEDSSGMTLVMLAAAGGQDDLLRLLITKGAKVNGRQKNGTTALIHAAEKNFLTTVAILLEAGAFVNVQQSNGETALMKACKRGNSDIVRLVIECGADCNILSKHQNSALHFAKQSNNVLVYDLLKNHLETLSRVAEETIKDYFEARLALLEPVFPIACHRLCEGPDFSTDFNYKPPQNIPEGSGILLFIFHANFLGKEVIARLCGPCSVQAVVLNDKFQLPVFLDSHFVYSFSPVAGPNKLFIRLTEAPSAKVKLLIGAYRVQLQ
# Assay: qHTS Validation Assay for Inhibitors for MPP8 Chromodomain Interactions with Methylated Histone Tails (AID 488949); note: nearly all actives have a fitted effect of over 55% in size; note: potency is the fitted concentration of half-maximal effect
# Details: AlphaScreen MPP8 binding to H3K9me3 peptide; series mostly up to 57.1 µM
# Summary of the method: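 MPP8 (50 nM) was preincubated with biotinylated H3(1-18)K9me3 peptide (50 nM) in PBS pH 7.4, 0.01% Tween-20 for 30 min at room temperature, then with compounds for 30 min; binding was detected by AlphaScreen.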
row,Structure (SMILES),Potency
1,CC1=NS(=O)(=O)c2cc(Cl)ccc2N1,inactive
2,Cc1nc2c([nH]1)c(=O)n(C)c(=O)n2Cc1ccco1,inactive
3,COC(=O)[C@@H](N)Cc1ccc(O)c(O)c1,inactive
4,C[C@]12C=CC(=O)C=C1CC[C@H]1[C@@H]3C[C@@H](O)[C@](O)(C(=O)CO)[C@@]3(C)C[C@H](O)[C@@]12F,inactive
5,Nc1c2c(nc3ccccc13)CCCC2O (configuration not stated),inactive
6,CN(C(=O)CCCOc1ccc2[nH]c(=O)ccc2c1)C1CCCCC1,inactive
7,CCOC(=O)C1=C(C)NC(C)=C(C(=O)OC)C1c1cccc(Cl)c1Cl (configuration not stated),inactive
8,CC(=O)Nc1nnc(S(N)(=O)=O)s1,inactive
9,CC(N=C(NC#N)Nc1ccncc1)C(C)(C)C (configuration not stated),inactive
10,c1ccc2c(c1)CCCC2C1=NCCN1 (configuration not stated),inactive
11,CC(=O)OC(C)C[N+](C)(C)C (configuration not stated),inactive
12,Cc1ccc(=O)n(-c2ccccc2)c1,inactive
13,OC(CCN1CCCCC1)(c1ccccc1)C1CCCCC1 (configuration not stated),inactive
14,Cc1nc2sccn2c(=O)c1CCN1CCC(=C(c2ccc(F)cc2)c2ccc(F)cc2)CC1,28.2 µM (active) and inactive
15,CCN(CC)CCNC(=O)c1cc(S(C)(=O)=O)ccc1OC,inactive

# Target: Chromobox protein homolog 1 (Homo sapiens) (UniProt P83916)
# Sequence (P83916 whole entry, looked up): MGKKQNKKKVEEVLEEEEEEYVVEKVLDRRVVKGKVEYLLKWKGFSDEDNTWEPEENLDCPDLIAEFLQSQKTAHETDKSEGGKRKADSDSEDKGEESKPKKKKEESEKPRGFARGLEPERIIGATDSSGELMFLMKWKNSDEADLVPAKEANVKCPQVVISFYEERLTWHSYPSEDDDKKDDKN
# Assay: qHTS Validation Assay for Inhibitors of HP1-beta Chromodomain Interactions with Methylated Histone Tails (AID 488953); note: nearly all actives have a fitted effect of over 50% in size; note: potency is the fitted concentration of half-maximal effect
# Details: HP1-beta chromodomain / methylated histone peptide binding assay; series mostly up to 114 µM
# Summary of the method: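 Disruption of preformed HP1-beta:H3K9me3 peptide complexes (both 50 nM, PBS pH 7.4 with 0.01% Tween-20) is measured by AlphaScreen after 30 min compound exposure at room temperature, using streptavidin donor and nickel chelate acceptor beads at 10 ug/mL final.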
row,Structure (SMILES),Potency
1,COc1cc2c(cc1OC)-c1cc(=Nc3c(C)cc(C)cc3C)n(C)c(=O)n1CC2,35.5 µM (active)
2,COCCc1ccc(OCC(O)CNC(C)C)cc1 (configuration not stated),inactive
3,NC(=O)N1c2ccccc2C=Cc2ccccc21,inactive
4,CCCCCN(CCCCC)C(=O)C(CCC(=O)O)NC(=O)c1ccc(Cl)c(Cl)c1 (configuration not stated),inactive
5,NC(N)=NC(=O)Cc1c(Cl)cccc1Cl,inactive
6,CN(C)CC[C@@H](c1ccc(Br)cc1)c1ccccn1,inactive
7,CNCCC(Oc1ccccc1OC)c1ccccc1 (configuration not stated),inactive
8,C[N+](C)(C)CCOC(=O)CCC(=O)OCC[N+](C)(C)C,inactive
9,NC(N)=N/N=C/c1c(Cl)cccc1Cl,inactive
10,O=C1NCN(c2ccccc2)C12CCN(CCCC(c1ccc(F)cc1)c1ccc(F)cc1)CC2,39.8 µM (active)
11,C[N+](C)(C)CCCCCCCCCC[N+](C)(C)C,inactive
12,COc1ccc(CN(CCN(C)C)c2ccccn2)cc1,inactive
13,CC[N+](C)(C)c1cccc(O)c1,inactive
14,c1cnc(N2CCN(Cc3ccc4c(c3)OCO4)CC2)nc1,inactive
15,CC1=C(C)C(=O)C(CCCCC#CCCCC#CCO)=C(C)C1=O,31.6 µM (active)
16,CCN1CCc2nc(N)oc2CC1,inactive
17,O=C(O)CN(CCN(CC(=O)O)CC(=O)O)CCN(CC(=O)O)CC(=O)O,inactive
18,CC(C)COCC(CN(Cc1ccccc1)c1ccccc1)N1CCCC1 (configuration not stated),inactive

row,Structure (SMILES),Potency
1,CCCCNc1c(C(=O)OCC)c(C)nc2c1cnn2CC,inactive
2,CC(C)NNC(=O)c1ccncc1,inactive
3,O=C(CCCN1CCC(O)(c2cccc(C(F)(F)F)c2)CC1)c1ccc(F)cc1,inactive
4,CC1=NS(=O)(=O)c2cc(Cl)ccc2N1,inactive
5,Cc1nc2c([nH]1)c(=O)n(C)c(=O)n2Cc1ccco1,inactive
6,COC(=O)[C@@H](N)Cc1ccc(O)c(O)c1,inactive
7,C[C@]12C=CC(=O)C=C1CC[C@H]1[C@@H]3C[C@@H](O)[C@](O)(C(=O)CO)[C@@]3(C)C[C@H](O)[C@@]12F,inactive
8,Nc1c2c(nc3ccccc13)CCCC2O (configuration not stated),inactive
9,CN(C(=O)CCCOc1ccc2[nH]c(=O)ccc2c1)C1CCCCC1,inactive
10,CCOC(=O)C1=C(C)NC(C)=C(C(=O)OC)C1c1cccc(Cl)c1Cl (configuration not stated),inactive
11,CC(=O)Nc1nnc(S(N)(=O)=O)s1,inactive
12,CC(N=C(NC#N)Nc1ccncc1)C(C)(C)C (configuration not stated),inactive
13,c1ccc2c(c1)CCCC2C1=NCCN1 (configuration not stated),inactive
14,CC(=O)OC(C)C[N+](C)(C)C (configuration not stated),inactive
15,Cc1ccc(=O)n(-c2ccccc2)c1,inactive
16,OC(CCN1CCCCC1)(c1ccccc1)C1CCCCC1 (configuration not stated),inactive
17,Cc1nc2sccn2c(=O)c1CCN1CCC(=C(c2ccc(F)cc2)c2ccc(F)cc2)CC1,44.7 µM (active)
18,CCN(CC)CCNC(=O)c1cc(S(C)(=O)=O)ccc1OC,inactive

# Target: Methanococcus maripaludis chaperonin (MmCpn) (UniProt Q6LX38)
# Sequence (Q6LX38 1-543): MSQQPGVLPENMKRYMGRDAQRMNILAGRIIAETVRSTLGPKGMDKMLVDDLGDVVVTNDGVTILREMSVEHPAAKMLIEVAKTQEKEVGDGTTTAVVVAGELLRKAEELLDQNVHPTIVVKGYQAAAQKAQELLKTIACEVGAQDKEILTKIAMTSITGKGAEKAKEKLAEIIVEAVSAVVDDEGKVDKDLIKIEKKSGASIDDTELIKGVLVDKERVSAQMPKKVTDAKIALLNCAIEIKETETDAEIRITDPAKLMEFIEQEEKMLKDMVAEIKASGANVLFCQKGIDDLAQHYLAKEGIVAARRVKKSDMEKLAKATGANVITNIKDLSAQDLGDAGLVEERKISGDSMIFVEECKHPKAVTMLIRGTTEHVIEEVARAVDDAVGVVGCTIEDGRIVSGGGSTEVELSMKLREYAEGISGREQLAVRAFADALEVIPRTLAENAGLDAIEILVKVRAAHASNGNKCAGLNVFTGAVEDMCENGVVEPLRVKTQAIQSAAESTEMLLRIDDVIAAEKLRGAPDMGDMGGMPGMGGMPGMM
# Assay: High-Throughput Screening for Modulators of Cytosolic Chaperonin Activity: MmCpn Primary Screen (AID 488978);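 note: 50 nM MmCpn enzyme hydrolysing 30 µM ATP at 37 °C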
# Details: Purified MmCpn ATPase activity, ADP HTRF detection, 10 min; series mostly up to 76.9 µM
# Summary of the method: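 MmCpn (50 nM final) was preincubated with compound 5 min at RT, then 30 uM ATP (final) was added and the reaction ran 10 min at 37C. ADP produced was detected by Transcreener HTRF (ex 320 nm; em 590/665 nm).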
row,Structure (SMILES),outcome
1,COc1cc2c(cc1OC)-c1cc(=Nc3c(C)cc(C)cc3C)n(C)c(=O)n1CC2,inactive
2,COCCc1ccc(OCC(O)CNC(C)C)cc1 (configuration not stated),inactive
3,NC(=O)N1c2ccccc2C=Cc2ccccc21,inactive
4,CCCCCN(CCCCC)C(=O)C(CCC(=O)O)NC(=O)c1ccc(Cl)c(Cl)c1 (configuration not stated),inactive
5,NC(N)=NC(=O)Cc1c(Cl)cccc1Cl,inactive
6,CN(C)CC[C@@H](c1ccc(Br)cc1)c1ccccn1,inactive
7,CNCCC(Oc1ccccc1OC)c1ccccc1 (configuration not stated),inactive
8,C[N+](C)(C)CCOC(=O)CCC(=O)OCC[N+](C)(C)C,inactive
9,NC(N)=N/N=C/c1c(Cl)cccc1Cl,inactive
10,O=C1NCN(c2ccccc2)C12CCN(CCCC(c1ccc(F)cc1)c1ccc(F)cc1)CC2,inactive
11,C[N+](C)(C)CCCCCCCCCC[N+](C)(C)C,inactive
12,COc1ccc(CN(CCN(C)C)c2ccccn2)cc1,inactive
13,CC[N+](C)(C)c1cccc(O)c1,inactive
14,c1cnc(N2CCN(Cc3ccc4c(c3)OCO4)CC2)nc1,inactive
15,CC1=C(C)C(=O)C(CCCCC#CCCCC#CCO)=C(C)C1=O,inactive
16,CCN1CCc2nc(N)oc2CC1,inactive
17,O=C(O)CN(CCN(CC(=O)O)CC(=O)O)CCN(CC(=O)O)CC(=O)O,inactive
18,CC(C)COCC(CN(Cc1ccccc1)c1ccccc1)N1CCCC1 (configuration not stated),inactive

row,Structure (SMILES),outcome
1,CCCCNc1c(C(=O)OCC)c(C)nc2c1cnn2CC,inactive
2,CC(C)NNC(=O)c1ccncc1,inactive
3,O=C(CCCN1CCC(O)(c2cccc(C(F)(F)F)c2)CC1)c1ccc(F)cc1,inactive
4,CC1=NS(=O)(=O)c2cc(Cl)ccc2N1,inactive
5,Cc1nc2c([nH]1)c(=O)n(C)c(=O)n2Cc1ccco1,inactive
6,COC(=O)[C@@H](N)Cc1ccc(O)c(O)c1,inactive
7,C[C@]12C=CC(=O)C=C1CC[C@H]1[C@@H]3C[C@@H](O)[C@](O)(C(=O)CO)[C@@]3(C)C[C@H](O)[C@@]12F,inactive
8,Nc1c2c(nc3ccccc13)CCCC2O (configuration not stated),inactive
9,CN(C(=O)CCCOc1ccc2[nH]c(=O)ccc2c1)C1CCCCC1,inactive
10,CCOC(=O)C1=C(C)NC(C)=C(C(=O)OC)C1c1cccc(Cl)c1Cl (configuration not stated),inactive
11,CC(=O)Nc1nnc(S(N)(=O)=O)s1,inactive
12,CC(N=C(NC#N)Nc1ccncc1)C(C)(C)C (configuration not stated),inactive
13,c1ccc2c(c1)CCCC2C1=NCCN1 (configuration not stated),inactive
14,CC(=O)OC(C)C[N+](C)(C)C (configuration not stated),inactive
15,Cc1ccc(=O)n(-c2ccccc2)c1,inactive
16,OC(CCN1CCCCC1)(c1ccccc1)C1CCCCC1 (configuration not stated),inactive
17,Cc1nc2sccn2c(=O)c1CCN1CCC(=C(c2ccc(F)cc2)c2ccc(F)cc2)CC1,inactive
18,CCN(CC)CCNC(=O)c1cc(S(C)(=O)=O)ccc1OC,inactive
